Inhibition data for three compounds are collected here from PubChem BioAssay AID1952 (The Scripps Research Institute Molecular Screening Center, 2009).

Among all 2,400 compounds or so, about 1,200 (50%) were called active. The set was probably picked from earlier hits. Not all results are given here. Unmarked numbers belong to inactive results. Cut-off read from the data, not from the text of the source: active = inhibition above about 24%; inactive = the rest.

The term inhibition denotes the percentage by which the read-out fell short of the control.

In the assay the target is Neuropeptides B/W receptor type 1 (Homo sapiens) (UniProt P48145). Briefly: GPR7 receptor antagonists, confirmation, cell-based, fluorescence, single concentration (AID 1952).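 Note: stimulated with the GPR7 agonist NPW; 0% = agonist plus vehicle and 100% = vehicle alone without agonist.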 The note with it: GPR7-expressing cells, calcium fluorescence antagonist mode; at 4.4 µM; stronger effect = higher value.
Neuropeptides B/W receptor type 1 (Homo sapiens), sequence (P48145 whole entry, looked up): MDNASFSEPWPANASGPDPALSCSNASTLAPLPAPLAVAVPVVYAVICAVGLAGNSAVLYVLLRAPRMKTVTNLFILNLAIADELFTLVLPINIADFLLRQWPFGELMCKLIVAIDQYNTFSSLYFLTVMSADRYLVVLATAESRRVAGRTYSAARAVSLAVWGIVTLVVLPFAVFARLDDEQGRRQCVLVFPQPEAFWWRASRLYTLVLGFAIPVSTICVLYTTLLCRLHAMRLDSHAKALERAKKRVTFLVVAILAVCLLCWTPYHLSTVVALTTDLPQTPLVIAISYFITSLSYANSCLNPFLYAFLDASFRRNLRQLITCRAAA
As for `CCOc1ccc(-c2cc(C)[n+](CCN(CC)CC)c(-c3ccc(OCC)cc3)c2)cc1`, the inhibition is 41.8% (active).

On to `COc1ccc(Br)cc1CNCCc1cccc(Cl)c1`, for which the inhibition was 32.7% (active).

For `CCOC(=O)C1(Cc2ccc(Cl)cc2)CCN(C(C)CCn2cccn2)CC1` (stereo not drawn), the inhibition was 18.4%.
